Results from PubChem BioAssay AID588855 (National Center for Advancing Translational Sciences (NCATS), 2011).
About 5,000 (1.2%) of roughly 410,000 compounds were called active. Where a call stands in place of a potency, no number is given. About 13% were inconclusive and are not listed. Calls follow the shape of the dose curve; as a rule, active = well fitted inhibition curve with a large enough effect; inconclusive = small, poorly fitted or top-dose-only effect; inactive = no such curve, though single readings can be large or run the other way. Only a selection was taken, and actives are over-represented in it overall.

Test: qHTS for Inhibitors of TGF-b; also: nearly all actives have a fitted effect of over 65% in size
Settings: HepG2 CAGA-GFP TGF-b/SMAD3 reporter, GFP fluorescence, 18 h, TGF-beta stimulated, 500 pg/mL final; series mostly up to 46.1 µM
Summary of the method: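 Inhibition was scored as loss of TGF-beta-induced (500 pg/mL final, 18 hours, 37 degrees C) GFP in HEPG2 cells carrying a CAGA-GFP reporter, in DMEM with 1% FBS. Well GFP was summed per cell; Activity was normalised to unstimulated and stimulated DMSO wells, then concentration-response fitting.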
Potency is read from the fitted curve at half-maximal effect.

Row | SMILES | Potency
1 | COc1c(Cl)cc(Cl)cc1C(=O)Nc1cccc2cccnc12 | inactive
2 | COc1ccc(N(C)C(=O)CCS(=O)(=O)c2cccc3nsnc23)cc1 | inactive
3 | COc1ccc(S(=O)(=O)c2c(Nc3cccc(Cl)c3)sc(C(=O)c3ccccc3)c2N)cc1 | inactive
4 | Oc1ccc(N2CCN(C(=S)NCc3ccccc3)CC2)cc1 | inactive
5 | Cc1ccccc1CNC(=O)C(=O)NCC(c1cccs1)S(=O)(=O)c1cccs1 (centres undefined) | inactive
6 | O=C(NCCCO)C(=O)Nc1c2c(nn1-c1ccc(F)cc1)CSC2 | inactive
7 | COc1cccc(CNc2nccn(-c3ccc(OC)c(OC)c3)c2=O)c1 | inactive
8 | CCN1CCN(c2nc(Nc3cccc(F)c3)nc(N)c2[N+](=O)[O-])CC1 | inactive
9 | CCCCN(CC)CCCNC(=O)c1nn(C)c2c1CSc1ccccc1-2 | inactive
10 | Cc1oc(-c2ccccc2)nc1Cn1c(SCc2cccc(C(F)(F)F)c2)nc2cccnc21 | 15.8 µM (active)
11 | Cc1ccc(-c2cn3c(n2)sc2cc(C(=O)NCc4cccs4)ccc23)c(C)c1 | inactive
12 | CCOc1ccc(S(=O)(=O)c2cn(Cc3ccccc3)c3ccc(OCC)cc3c2=O)cc1 | inactive
13 | Cc1cccc(N2C(=O)N3[C@H](c4ccc(F)cc4)[C@@H]4C(=O)N(C5CCCCC5)C(=O)[C@@H]4[C@]3(Cc3ccccc3)C2=O)c1 | inactive
14 | COc1cc(-c2c(-c3ccc4c(c3)OCO4)noc2C)ccc1F | inactive
15 | COc1ccc(C2=NC(c3ccncc3)=Nc3ccc(Br)cc3N2)cc1 | inactive
16 | COc1cc(NC(=O)c2cncc(-c3ccc(C#N)cc3)c2)cc(C(=O)Nc2cccc(C(F)(F)F)c2)c1 | inactive
17 | CC(C)(CCl)C(=O)Nc1ccc(Sc2ccc(F)cc2)cc1 | inactive
18 | Cc1cc(C)n(C(=O)CCNC(=O)c2ccccc2Cl)n1 | inactive
19 | COc1cc(CN(C(=O)c2ccccc2Br)c2ccccn2)cc(OC)c1OC | inactive
20 | CCOc1ccc(N(CC)S(=O)(=O)N2CCCC(C(=O)NCc3ccc(Cl)cc3)C2)cc1 (centres undefined) | 17.8 µM (active)
21 | Cc1onc(C(=O)NN)c1C(=O)N1CCN(C(c2ccccc2)c2ccccc2)CC1 | inactive
22 | CC(Nc1nc(C(F)(F)F)nc2ccccc12)c1cccs1 (centres undefined) | 17.8 µM (active)

Row | SMILES | Potency
23 | O=C(Nc1ccc2ccccc2c1[N+](=O)[O-])c1ccccc1 | inactive
24 | CCOC(=O)Nc1ccc2c(c1)N(C(=O)CN1CCN3CCCC3C1)c1ccccc1CC2 (centres undefined) | inactive
25 | Fc1ccccc1Cc1ccc(Cl)nn1 | inactive
26 | O=C(CCC(=O)N1CCN(S(=O)(=O)c2ccc(Cl)cc2)CC1)NCc1cccc(C(F)(F)F)c1 | 7.08 µM (active)
27 | O=C(NC(c1ccc(Cl)cc1)c1cnccn1)C1CCN(Cc2ccc(Cl)cc2)CC1 (centres undefined) | inactive
28 | CCOc1ccc(NC(=O)CC2C(=O)N(c3cccc(OC)c3)C(=O)N2C2CCCCC2)cc1 (centres undefined) | inactive
29 | NC1=CC(=O)C(=O)c2cccnc21 | 7.94 µM (active)
30 | COc1cccc(CN2CCc3nc(SCC(=O)Nc4ccccc4)[nH]c(=O)c3C2)c1 | inactive
31 | CN(C)c1ccc(/C=C/C=C/c2ccnc3ccccc23)cc1 | inactive
32 | COCCN(CCOC)S(=O)(=O)c1ccc(C(=O)Nc2nc3c(s2)CCc2ccccc2-3)cc1 | inactive
33 | COc1ccc(CNC(=O)Cn2nnc(-c3ccccc3F)n2)cc1 | inactive
34 | CCNS(=O)(=O)c1ccc(NC(=O)Nc2cccc(C(F)(F)F)c2)cc1 | 12.6 µM (active)
35 | Cc1ccc(-c2nc3ccc(Br)cn3c2Cc2ccccc2C(F)(F)F)cc1 | 14.1 µM (active)
36 | O=C(CCn1ccc2cc(S(=O)(=O)N3CCCC3)ccc21)NCc1cccc(Cl)c1 | inactive
37 | CC(C)C[C@H]1CNC(=S)N1C[C@H]1CCCN1C[C@H](Cc1ccc(O)cc1)N1C[C@H](Cc2ccc(O)cc2)N(CC2CCCCC2)C1=S | 15.8 µM (active)
38 | CCC1=Nc2cc(C(=O)NCC(C)c3ccccc3)ccc2Sc2ccc(C)cc21 (centres undefined) | inactive
39 | CCCCNC(=O)C1CCCN(c2nnc(C)c3c(C)n(-c4ccc(Cl)cc4)nc23)C1 (centres undefined) | inactive
40 | COc1ccc(-c2onc(C)c2-c2ccc3c(c2)OCCO3)c(O)c1 | 15.8 µM (active)
41 | CCOC(=O)c1c(C)[nH]c(C)c1S(=O)(=O)NCC(=O)NCc1cccc(C)c1 | inactive
42 | O=C(CC(c1cccs1)N1Cc2ccccc2C1=O)Nc1ccc(F)c(F)c1 (centres undefined) | inactive
43 | O=C(CCc1nc(CN2CCN(S(=O)(=O)c3ccc(F)cc3)CC2)no1)N1CCCCC1 | inactive
44 | O=C(NC1CCN(Cc2ccccc2)CC1)c1ccc(Cn2c(=O)c3ccccc3n(Cc3cccc(F)c3)c2=O)cc1 | inactive

Row | SMILES | Potency
45 | O=C1NC[C@H](Cc2ccc(O)cc2)N(C[C@H]2CCCN2C[C@H](Cc2ccccc2)N2C[C@H](Cc3ccccc3)N(CCc3ccccc3)C(=O)C2=O)C1=O | inactive
46 | CC1=C(c2ccc(Cl)cc2)S(=O)(=O)N=C1N1CCN(c2cc(C)ccc2C)CC1 | inactive
47 | CCCCN1CC(c2nc3ccccc3n2CCCCOc2ccc(C)cc2C)CC1=O (centres undefined) | 11.2 µM (active)
48 | Cc1ccc(CNC(=O)C2CCCN(S(C)(=O)=O)C2)cc1 (centres undefined) | inactive
49 | O=C1[C@H]2[C@@H](c3ccc(Cl)cc3)N3C(=O)N(c4cccc(F)c4)C(=O)[C@@]3(Cc3ccccc3)[C@H]2C(=O)N1C1CCCCC1 | inactive
50 | CCN(CC)c1nc(C#N)nc(OC)n1 | inactive
51 | COC(=O)c1nc(NC(=O)c2ccc(C(C)(C)C)cc2)n[nH]1 | inactive
52 | COC(=O)N/N=C/c1cn(CCCOc2ccc(C)cc2)c2ccccc12 | 14.1 µM (active)
53 | O=C(Cn1ncc2c3ccccc3n(Cc3ccccc3)c2c1=O)NC1CCCCCC1 | inactive
54 | CCC(=O)Nc1ccc(Nc2nc(Cl)nc(Nc3ccc(NC(=O)CC)cc3)n2)cc1 | inactive
55 | O=C(c1ccco1)N(Cc1cccs1)c1ccc(O)cc1 | inactive
56 | CC(=O)N(CN1C(=O)C2CC=CCC2C1=O)c1cccc(Cl)c1 (centres undefined) | inactive
57 | O=S(=O)(NCCS(=O)(=O)N1CCN(c2ccccc2)CC1)c1ccc(Cl)cc1 | inactive
58 | Cc1ccc(NC(=O)NNC(=O)c2sccc2-n2cccc2)cc1 | inactive
59 | COC(=O)c1cccc(Cn2nnc3sc4c(c3c2=O)CCC(C(C)(C)C)C4)c1 (centres undefined) | inactive
60 | COc1ccc(-c2nc(Cn3c(=O)cc(C)c4c(C)nn(-c5ccccc5)c43)c(C)o2)cc1OC | inactive
61 | S=c1[nH]c(=S)c2n[nH]nc2[nH]1 | inactive
62 | CCCCNS(=O)(=O)CCNCc1ccccc1OC | inactive
63 | COC(=O)CCc1ccccc1S(=O)(=O)N(CCC(=O)OC)Cc1ccccc1 | inactive
64 | Oc1c(C(c2ccccn2)N2CCOCC2)ccc2cccnc12 (centres undefined) | 3.98 µM (active)
